Measurements: PubChem BioAssay AID492956 (The Scripps Research Institute Molecular Screening Center, 2010)
“And” between values parts separate entries of the source, which are not always exact repeats. Equal entries are not always repeated. Out of some 340,000 compounds screened, about 3,300 (0.97%) were called active.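 Rule for the calls: active = inhibition above the mean over all tested compounds plus 3 SD (cut at about 30% in these data); inactive = the rest.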 Only a selection was taken, and actives are over-represented in it overall.

Each compound was assayed against Platelet-activating factor acetylhydrolase 2, cytoplasmic (Homo sapiens) (UniProt Q99487) (assay: PAFAH2 enzyme inhibitors, primary screen, biochemical, fluorescence polarization, human (AID 492956;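 note: inhibitors block probe labeling of enzyme so polarization drops; 0% = enzyme with DMSO and 100% = wells lacking PAFAH2 protein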)). Settings: recombinant PAFAH2, FP-rhodamine activity probe, at 3.39 µM, stronger effect = higher value.

inhibition, inactive:
CCOc1ccc(NC(=O)COc2ccc(C(=O)NC3CCCc4ccccc43)cc2OC)cc1 (centres undefined) -2.16%
CC(NC(=O)CN1CCN(Cc2ccc(Cl)cc2)C1=O)c1ccc2c(c1)OCCO2 (centres undefined) 1.47%
CCC1(C)N(O)C(C)(C)C(c2ccc(OC)cc2)=[N+]1[O-] (centres undefined) 2.06%
NS(=O)(=O)c1cccc(NC(=O)COC(=O)/C=C/c2ccco2)c1 26.1%
CC1CCCCC1NC(=O)CCS(=O)(=O)c1ccc2c(c1)NC(=O)CO2 (centres undefined) 26.2%
CC(C)C1C2=C(CC(C)(C)CC2=O)ON1c1ccccc1 (centres undefined) -5.16%
CCc1cccc(C)c1NC(=O)COC(=O)Cc1ccsc1 7.53%
CS(=O)(=O)c1ccc(C(=O)OCC(=O)NNC(=O)COc2ccc(Cl)cc2)cc1 1.43%
O=C(CNCCO)NC12CC3CC(CC(C3)C1)C2 0.19%
O=C(NC(=O)c1ccccc1N1CCCCC1)Nc1ccc(Br)cc1 -2.91%
CC(=O)NS(=O)(=O)c1ccccc1 -3.11%
Cc1c2cn[nH]c(=O)c2c(C)n1Cc1ccc(F)cc1 -4.15%
CCc1ccc(N2CC(O)=C(c3nc4ccccc4c(=O)[nH]3)C2=N)cc1 -1.39%
CCc1nnc(SCc2cccc(F)c2)nc1CC 0.34%
COCCNC(=O)c1snc2ccc(Cl)cc12 -2.13%
CN(C)c1ccc2c(=O)[nH][nH]c(=O)c2c1 0.81%
O=C1C2(c3ccccc3)CN(CCCO)CC1(c1ccccc1)CN(CCCO)C2 7.66%
Cc1ccc(NC(=O)C(=O)NCC2CCN(C(=O)c3cccc([N+](=O)[O-])c3)CC2)cc1 3.36%
O=C(CSc1n[nH]c(-c2cccnc2)n1)Nc1ccc(Cl)cc1 -7.75%
CCOc1cccc(/C=N/N2C(=O)CSC2=S)c1O 21.4%
O=C(N/N=C/c1cc([N+](=O)[O-])ccc1O)/C(=C\c1cccs1)NC(=O)c1ccccc1 -3.54%
Cc1ccn2c(=O)nc(SCC(=O)NCc3ccc(F)cc3)nc2c1 10.6%
COC(=O)c1onc(-c2c(OC)cc(OC)cc2OC)c1C(=O)OC -0.23%
NC[C@H](Cc1ccccc1)NCCc1cc(C(F)(F)F)cc(C(F)(F)F)c1 -1.16%
O=C(CCN1CCN(C/C=C/c2ccccc2)CC1)Nc1cccc(F)c1 -0.13%
O=C(COC(=O)c1ccc(Cl)nc1)NCc1ccc2c(c1)OCO2 5.61%
COc1ccc(C(=O)COC(=O)c2ccc([N+](=O)[O-])s2)cc1OC 18.3%
CN1C(=O)/C(=C/C=C2\SCCN2C)OC1=S -4.81%
CC(CO)(CO)NC(=O)c1ccc(=O)[nH]n1 -12.6%
CCC(=O)Nc1ccc(C(=O)NNC(=O)c2ccc(Cl)cc2)cc1 -2.08%
Cc1cccc(C(=O)OCC(=O)Nc2sc3c(c2C#N)CCC3)c1 3.15%
CCOc1ccc(S(=O)(=O)N2CCC(C(=O)NCC(=O)Nc3cccc(Cl)c3C)CC2)cc1 8.28%
Cc1ccc(Nc2c(F)c(F)c(F)c(F)c2C(=O)O)c(C)c1 4.36%
CCN(CC)CCCN1C(=O)C(=O)/C(=C(/O)c2c(C)nc3ccccn23)C1c1ccc(C)o1 (centres undefined) -8%
CC(C)[C@H](NC(=O)N1CCn2c1nc1ccccc12)C(=O)NCc1ccc2c(c1)OCO2 -3.27%
CCOC(=O)C1=C(N)N(c2ccc(C)cc2)C2=C(C(=O)CCC2)C1c1cccs1 (centres undefined) 11%
Nn1c(SCC(=O)NC2CCCC2)nnc1-c1ccccc1F 3.8%
CCCCN1C(=O)CCC(C(=O)O)C1c1ccc(OC)cc1 (centres undefined) -2.61%
COc1ccc(N(Cc2cc3ccc(C)cc3[nH]c2=O)S(=O)(=O)c2ccccc2)cc1 1.35%
CCc1cc(=O)oc2c(C)c(OCC(=O)N3CC[C@@]4(O)CCCC[C@H]4C3)ccc12 -2.6%
Cc1ccc(-n2c(C)cc(C(=O)CN3C(=O)C(=O)N(C4CCCC4)C3=O)c2C)cc1 4.94%
Cc1cc(=O)oc2c(C)c(OCC(=O)NCCN3CCOCC3)ccc12 -1.89%
COc1ccc(CCNC(=O)CN(C)S(=O)(=O)c2ccc3nc(C)sc3c2)cc1OC -0.36%
CC(=O)c1c(C)[nH]c(C(=O)OCC(=O)Nc2c(C)cccc2C)c1C 4.64%
CC1=C(C(=O)OC2CCCCC2)C(c2ccccc2F)NC(=O)N1 (centres undefined) -4.88%
O=C(Cc1ccc(S(=O)(=O)N2CCOCC2)s1)NCCC(c1ccccc1)c1ccccc1 3.55%
CCOc1ccc(S(=O)(=O)N2CCCCC2)cc1NC(=O)CN1CCCC1c1cccs1 (centres undefined) -0.88%
O=C(NCCS(=O)(=O)N1CCN(c2ccccc2F)CC1)c1ccc(Br)o1 -0.55%
CC(=O)Nc1ccc(S(=O)(=O)NC(C)C(=O)OCC(=O)NC2CCCC2)cc1 (centres undefined) -5.65%
C=CCN(C(=O)Cn1ncc2c1-c1cc(C)ccc1OC2)c1ccccc1 7.42%
CC1(C)C2CC=C(/C=N/NC(=O)C3CC3)C1C2 (centres undefined) -2.63%
COc1cccc(C2=CC(=O)C[C@H](c3ccc(F)cc3)C2)c1OC -13.9%
COC(=O)c1cc(C(=O)OCC(=O)Nc2cc(C)on2)cc([N+](=O)[O-])c1 -6.33%
O=C(NC1CCCC1)C1CC(=O)N(c2ccc(F)cc2)C1 (centres undefined) 5.88%
CCn1ncc(Br)c1C(=O)Nc1cc(C)ccc1F 4.13%
CCOc1ccc(/C=N/OCC(=O)NCc2cccs2)cc1 4.81%
O=C(COC(=O)Cc1ccc([N+](=O)[O-])cc1)NC1CCCCCC1 2.56%
COCC1CCCN(C(=O)c2ccc3oc(C(C)C)nc3c2)C1 (centres undefined) 2.06%
CCOC(=O)C1CCN(c2c(Nc3cc(C)cc(C)c3)c(=O)c2=O)CC1 7.85%
COc1cccc(NC(=O)CN(C)C(=O)/C=C/c2cn(-c3ccccc3)nc2-c2cccs2)c1 -54.5%
CC1CCCCN1C(=O)Cn1c(=O)oc2cc(S(=O)(=O)N3CCCCC3)ccc21 (centres undefined) 0.32%
Cc1ccsc1C(=O)OCC(=O)NCCc1ccccc1 25.5%
C=CCC(NCCCO)c1cccc(OC)c1OC (centres undefined) 5.85%
c1ccc(CCC2=NCCn3cccc32)cc1 -3.37% and -2.16%
Cc1cc(=O)oc2c3c(cc(OCC(=O)N[C@H](C(=O)O)c4ccccc4)c12)OC(C)(C)CC3 18.3%

inhibition, active:
O=C(COC(=O)c1cc2c(s1)CCCC2)NCc1ccccc1Cl 67%
O=[N+]([O-])c1cc(Cl)cc(/C=N/NC(=S)Nc2cc(S(=O)(=O)N3CCOCC3)ccc2Cl)c1O 85.2%
c1coc(-c2nc3nc4ccccc4n3nc2-c2ccco2)c1 45.7%
CCC(C)C(NC(=O)C1CCC(=O)N1C(=O)OCc1ccccc1)C(=O)NC(C(=O)N1CCCC1C(N)=O)C(C)CC (centres undefined) 45%
O=C(COC(=O)c1ccccc1Cl)NC1CCCCCCC1 68.9%
COc1ccc(C(=O)OCC(=O)NCC2CCCCC2)cc1S(=O)(=O)N1CCCc2ccccc21 74.5%
Cc1ccc(-c2nc3c(cnn3-c3ccccc3)c(=O)o2)cc1 59.4%
Cc1c(C)c2c(OCC(=O)N[C@@H](C(=O)O)c3ccccc3)cc3c(c2oc1=O)CCC(C)(C)O3 90.8%
O=C(COC(=O)C1CC2C=CC1C2)Nc1ccccc1 (centres undefined) 77.7%
CCc1cccc(C)c1NC(=O)COC(=O)CC1CCCC1 68.3%
CN(C)S(=O)(=O)c1cccc(NC(=O)COC(=O)/C=C/c2cccs2)c1 72.2%
CC(C)(C)c1ccc(/C=C2\Oc3c(ccc(O)c3CN3CCN(CCO)CC3)C2=O)cc1 82%
O=C(COC(=O)c1ccccc1SCC(=O)N1CCCC1)Nc1ccccc1OC(F)F 49.4%
COc1ccccc1CNC(=O)COC(=O)c1cccs1 60.2%
